# Measured values as given in PubChem BioAssay (NCI).
# Values joined by “and” are separate entries in the source; they are usually repeats but may differ in a detail not shown here. Equal values may be shown once. The panel holds about 83,000 compounds, 20% with a hit somewhere; the sample as a whole holds those more often.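 Negative percent growth values reflect cell death: -40 means 40% of the cells present at the start died, and -100 means all died.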 A number with no mark means an inactive call. Active and inactive are the calls of the source. Rule for the calls: active = growth percent below 10; inactive = the rest.
# System: HL-60(TB) leukemia
# Assay: NCI-60 one-dose screen, 48 h (100 = growth as untreated, 0 = no growth, -100 = all killed)
# Details: 10 µM unless noted
row,Structure (SMILES),growth
1,CCCCn1cnc2c(Sc3c([N+](=O)[O-])ncn3C)nc(N)nc21,54.3%
2,OC(c1ccccc1)C(NC(Cc1ccccc1)c1ccccc1)c1ccccc1 (configuration not stated),112%
3,CC1(C)CCCN1CCCN1c2ccccc2Sc2ccc(Cl)cc21,46%
4,Cc1nc2c(=O)[nH]c(=S)[nH]c2[nH]c1=O,75.3% and 96.3%
5,COC(=O)c1ccccc1Br,76.5%
6,COc1ccc(C(=O)c2cc(OC)c(OC)c(OC)c2)cc1/C=C/C(=O)c1ccc(OC)c(OC)c1,19.1%
7,CCCCCC(=O)OCC(=O)O[C@@H]1C[C@]2(C(C)C)O[C@@]1(C)[C@@H]1CC[C@@H](C)[C@H]1[C@@H]2OC(=O)/C=C/c1ccccc1,78.5%
8,CCOc1ccc2c(S(=O)(=O)O)cccc2c1[N+](=O)[O-],113% and 95.7%
9,CCn1cnc(C[C@H](NC(=O)[C@H](CCCCNC(=O)Nc2cc(C(F)(F)F)cc(C(F)(F)F)c2)NC(=O)Nc2cc(C(F)(F)F)cc(C(F)(F)F)c2)C(=O)OC)c1,-48.7% [100 µM] (active)
10,O=C1/C(=C/c2ccc(F)cc2)COc2ccc(O)c(O)c21,-17% (active)
11,COc1ccc(-c2cc(C(=O)N=Nc3c(O)[nH]c4ccccc34)no2)cc1,91.8%
12,O=C(NCc1cccc(C(F)(F)F)c1)[C@H](CCC(=O)N1CCN(C2CCCCC2)CC1)N1C(=O)[C@@H](N2C(=O)OC[C@@H]2c2ccccc2)[C@H]1/C(Cl)=C/c1ccccc1,5.62% (active)
